Laboratory results taken from PubChem BioAssay (NCATS).
Records with an inconclusive call do not appear. A number with no mark means an inactive call. Active and inactive are the calls of the source. The call rests on the fitted dose curve; in most records, active means well fitted inhibition curve with a large enough effect; inconclusive means small, poorly fitted or top-dose-only effect; inactive means flat fitted curve, though single readings scatter. Where a SMILES comes first, the peptide text is derived from it. Bridges are numbered along the chain shown (N, C = ends).

Target: Luciferin 4-monooxygenase (Photinus pyralis) (UniProt P08659)
Assay: Biochemical firefly luciferase enzyme assay for NPC (AID 624030);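 further: purified P. pyralis luciferase at 10 nM with luciferin and ATP substrate; 0% = DMSO and -100% = full luciferase inhibition by PTC124 control; nearly all actives have a fitted effect of over 70% in size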
Settings: purified P. pyralis luciferase, luminescence, 5 min; series mostly up to 58.6 µM; activity change, negative = inhibition: at the top concentration
Procedure, shortened: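 Counter-screen for direct inhibition of the luciferase enzyme by approved-drug library compounds, run at 10 nM enzyme in 50 mM Tris acetate (final). Luminescence was read within 5 min of enzyme-buffer addition and normalized to PTC124 versus DMSO (0%).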

Sequence of Luciferin 4-monooxygenase (Photinus pyralis) (P08659 whole entry, looked up): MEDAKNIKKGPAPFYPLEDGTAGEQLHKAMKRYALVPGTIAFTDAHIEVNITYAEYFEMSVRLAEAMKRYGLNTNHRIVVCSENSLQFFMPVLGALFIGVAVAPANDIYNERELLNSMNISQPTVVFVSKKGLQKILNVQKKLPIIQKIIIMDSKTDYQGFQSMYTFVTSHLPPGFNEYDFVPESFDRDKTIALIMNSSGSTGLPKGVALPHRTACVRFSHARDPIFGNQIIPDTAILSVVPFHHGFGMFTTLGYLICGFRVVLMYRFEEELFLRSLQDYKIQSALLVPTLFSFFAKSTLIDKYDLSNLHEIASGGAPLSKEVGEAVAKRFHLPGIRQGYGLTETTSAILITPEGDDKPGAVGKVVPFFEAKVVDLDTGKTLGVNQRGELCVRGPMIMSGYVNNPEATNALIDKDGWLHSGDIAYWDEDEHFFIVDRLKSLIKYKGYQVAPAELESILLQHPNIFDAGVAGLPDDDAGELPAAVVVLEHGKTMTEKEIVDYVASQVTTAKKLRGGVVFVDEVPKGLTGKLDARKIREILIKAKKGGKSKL

Row | Compound | activity change, negative = inhibition [%] | Potency
1 | CN1CCN(CCCN2c3ccccc3Sc3ccccc32)CC1 | 4.94 | 
2 | CS(=O)(=O)Nc1cc2occ(NC=O)c(=O)c2cc1Oc1ccccc1 | -0.209 | 
3 | NCCCC[C@H](NC(=O)[C@@H]1CCCN1C(=O)[C@@H]1CSSC[C@H](NC(=O)CNC(=O)CNC(=O)CN)C(=O)N[C@@H](Cc2ccc(O)cc2)C(=O)N[C@@H](Cc2ccccc2)C(=O)N[C@@H](CCC(N)=O)C(=O)N[C@@H](CC(N)=O)C(=O)N1)C(=O)NCC(N)=O (H-GGGCYFQNCPKG-NH2; disulfide 4-9) | 1.01 | 
4 | CN=C(NC)NCc1ccccc1 | -5.95 | 
5 | CCC(C)(C)OC(=O)N[C@@H](Cc1c[nH]c2ccccc12)C(=O)N[C@@H](CCSC)C(=O)N[C@@H](CC(=O)O)C(=O)N[C@@H](Cc1ccccc1)C(N)=O | -0.511 | 
6 | CCCCc1cc2c(=O)c(C(=O)OC)c[nH]c2cc1OCc1ccccc1 | -2.2 | 
7 | O=S(O)CNc1ccc(S(=O)(=O)c2ccc(NCS(=O)O)cc2)cc1 | -4.49 | 
8 | NCCCNCCCCNC(=O)C(O)NC(=O)CCCCCCN=C(N)N (stereo unspecified) | 9.86 | 
9 | O=C(Cn1cnnn1)N[C@@H]1C(=O)N2C(C(=O)O)=C(CSc3nncs3)CS[C@H]12 |  | inactive
10 | O=[N+]([O-])c1ccc(Oc2ccc(N=C=S)cc2)cc1 | -9.39 | 
11 | CC(CC(c1ccccc1)c1ccccc1)NC(C)(C)C (stereo unspecified) | 6.3 | 
12 | O=C(O)c1cccc(/C=C2/C[C@@H]3[C@@H](/C=C/[C@@H](O)C4CCCCC4)[C@H](O)C[C@@H]3O2)c1 | -3.56 | 
13 | CCCCCCCCCCCCCCCC(=O)OC/C=C(C)/C=C/C=C(C)/C=C/C1=C(C)CCCC1(C)C | -1.07 | 
14 | CN(C(=O)CO)c1c(I)c(C(=O)NCC(O)CO)c(I)c(C(=O)NCC(O)CO)c1I (stereo unspecified) | -1.93 | 
15 | CCCCCCCCCCCCCCCC(=O)OCCC1CCN(CCCN2c3ccccc3Sc3ccc(S(=O)(=O)N(C)C)cc32)CC1 | -1.37 | 
16 | COc1cc2[nH]c(C)c(CCN3CCN(c4ccccc4)CC3)c2cc1OC | -0.437 | 
